About 5,900 (0.91%) of roughly 650,000 compounds were called active. Rule as the data show it: active = inhibition above about 50%; inactive = the rest. Only a selection was taken, and actives are over-represented in it overall.

Microphthalmia-associated transcription factor (Homo sapiens), sequence (O75030 whole entry, looked up): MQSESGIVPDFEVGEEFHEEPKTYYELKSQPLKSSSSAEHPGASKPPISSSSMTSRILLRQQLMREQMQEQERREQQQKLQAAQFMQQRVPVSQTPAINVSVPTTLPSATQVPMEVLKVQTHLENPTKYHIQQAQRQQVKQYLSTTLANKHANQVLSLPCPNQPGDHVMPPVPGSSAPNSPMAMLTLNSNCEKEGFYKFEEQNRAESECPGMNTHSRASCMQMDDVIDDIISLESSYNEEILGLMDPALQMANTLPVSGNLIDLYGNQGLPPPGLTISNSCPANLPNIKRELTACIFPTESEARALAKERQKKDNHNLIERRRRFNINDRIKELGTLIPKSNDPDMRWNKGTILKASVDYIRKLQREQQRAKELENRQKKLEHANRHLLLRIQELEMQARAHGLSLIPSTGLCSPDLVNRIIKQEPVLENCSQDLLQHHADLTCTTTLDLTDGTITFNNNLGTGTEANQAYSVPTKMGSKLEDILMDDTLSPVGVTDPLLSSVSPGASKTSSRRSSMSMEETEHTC

This experiment has as its target Microphthalmia-associated transcription factor (Homo sapiens) (UniProt O75030). As to the kind of experiment: MITF inhibitors, primary screen, biochemical, AlphaScreen, human (AID 1259374).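 Also: 0% = vehicle wells with protein.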 The conditions noted are these: AlphaScreen MITF homodimerization, bead proximity signal; at 2.6 µM; active compounds read high.
Take `CN(C)c1cccc(Nc2nccn3c(-c4cccc(Cl)c4)cnc23)c1`: the inhibition was -23.8% (inactive).
On to `Cn1c(=O)c2c(nc(N3CCCCC3)n2CCNC2=NCCCCC2)n(C)c1=O`, for which the inhibition was 0.31% (inactive).
`CC1CCc2sc(NC(=O)c3ccccc3[N+](=O)[O-])c(C#N)c2C1` (stereo not drawn): the inhibition was 11.5% (inactive).
`Cc1[nH]c(=O)[nH]c(=O)c1S(=O)(=O)N1CCOc2ccccc21`: the inhibition was 5.78% (inactive).
On to `CCOC(=O)c1[nH]c(COC(C)=O)c(CCC(=O)OC)c1C`, for which the inhibition is -19.8% (inactive).
For `CC1CN(Cc2ccc3ccccc3c2)CC(C)O1` (stereo not drawn), the inhibition is 1.44% (inactive).
On to `c1ccc(CCNc2nccc(Nc3ccncn3)n2)cc1`, for which the inhibition is -8.19% (inactive).
To `COc1ccc(Br)cc1CN1CCN(C(C)=O)CC1` belongs 2.27% (inactive).
Take `CCN(CC)c1ccc(NC(=O)CCc2nnc3ccc(N4CCCCC4)nn23)c(C)c1`: the inhibition was 15.7% (inactive).
Regarding `O=S(=O)(c1ccc(Br)cc1Cl)N1CCN(CCc2ccncc2)CC1`, the inhibition is 75.3% (active).
On to `COc1ccc(CN2CCN(C3CCC(C)CC3)CC2)c(OC)c1OC` (stereo not drawn), for which the inhibition was 63.1% (active).
As to `COc1cccc(N2C(=O)CC(N3CCN(C)CC3)C2=O)c1` (stereo not drawn), the inhibition is 5.95% (inactive).
With `O=C(CN(Cc1cccs1)C(=O)c1nsc(Cl)c1Cl)NC1CCCC1` the figure was 11.8% (inactive).
As for `O=c1[nH]cnc2nc(N/N=C/c3ccc(Cl)cc3)[nH]c12`, the inhibition was -5.83% (inactive).
On to `CC(C)(C)NCC(=O)Nc1c2c(nc3ccccc13)N(Cc1ccccc1)CC2`, for which the inhibition was 63.8% (active).
As for `O=CN1CCN(Cc2ccccc2Cl)CC1`, the inhibition was 3.26% (inactive).
To `CC1SC2(CCCCC2)N(c2ccc(F)cc2)C1=O` (stereo not drawn) belongs -0.68% (inactive).
As for `CC(C)(C)c1ccc(OCC(=O)OCC(=O)Nc2sc3c(c2C(N)=O)CCC3)cc1`, the inhibition was 0.98% (inactive).
`c1nc(SCc2ccc3c(c2)OCO3)c2[nH]cnc2n1`: the inhibition is 5.04% (inactive).
Regarding `CCOC(=O)C1C2C=CC3(CN(c4ccc(C)cc4)C(=O)C13)O2` (stereo not drawn), the inhibition is 0.13% (inactive).
In the case of `CCOC(=O)N1CCN(c2cc(NCCO)c3c4c(onc24)-c2ccccc2C3=O)CC1`, the inhibition was 15.8% (inactive).
As to `CC(NC(=O)Cn1c(C2CC2)nc2ccccc21)C1CC2CCC1C2` (stereo not drawn), the inhibition was 5% (inactive).
With `CC(NCCCN1CCOCC1)C(=O)Nc1ccccc1` (stereo not drawn), the inhibition is 77.6% (active).
In the case of `COc1ccccc1/C=C1\SC(=S)N(CCC(=O)Nc2nc(C)cs2)C1=O`, the inhibition was 13.4% (inactive).
Turning to `N#CCSc1nc2[nH]ncc2c(=O)n1-c1cccc(C(F)(F)F)c1`, the inhibition was 1.44% (inactive).
With `N#Cc1c(-n2ncnc2-c2ccccc2)sc2c1CCCC2` the figure was -14.9% (inactive); with `NC(=O)c1c(/N=C/c2ccc([N+](=O)[O-])cc2)sc2c1CCCC2`, 7.76% (inactive); with `COc1ccccc1/C=C(/C#N)c1nc2ccccc2[nH]1`, 11.1% (inactive).
Regarding `COc1ccc(-c2cnnc(NCc3ccc(Cl)cc3)n2)cc1`, the inhibition is -5.57% (inactive).
For `COc1ccc(C(=O)N/N=C/c2c(O)ccc3ccccc23)cc1`, the inhibition is 16.9% (inactive).
`Cc1c(C(=O)C(=O)N2CCCC2)c2ccccc2n1C`: the inhibition was -1.62% (inactive).
Regarding `CCCS(=O)(=O)N1CCC(O)(c2cccnc2)CC1`, the inhibition is 13.4% (inactive).
As to `O=[N+]([O-])c1ccccc1CN1CCN(Cc2cccnc2)CC1`, the inhibition is 61.9% (active).
With `N#Cc1ccc(OCC(=O)Nc2nc(-c3ccccn3)cs2)cc1` the figure was 64.9% (active); with `CCOc1cccc(/C=N/NC(=S)NCCN2CCOCC2)c1O`, 63.2% (active).
Consider `N#C/C(=C/c1ccc(S(=O)(=O)c2ccc(Cl)cc2)cc1)c1nc2ccccc2[nH]1`, for which the inhibition was -16.9% (inactive).
With `CC(=O)Nc1ccc(OCC(O)CN2CCN(c3cccc(C(F)(F)F)c3)CC2)cc1` (stereo not drawn), the inhibition is 10.8% (inactive).
As for `Cc1cc(C(F)(F)F)nn1CC(=O)Nc1ccc(I)c(Cl)c1`, the inhibition is 6.94% (inactive).
Regarding `CCOC(=O)C1CCN(Cc2ccccc2F)CC1`, the inhibition is 26.1% (inactive).
With `O=c1c2sc(=S)n(CCc3ccccc3)c2[nH]c(=S)n1Cc1ccco1` the figure was -11.5% (inactive); with `COc1ccc(C(=O)Nc2ccc3scnc3c2)cc1`, -2.75% (inactive); with `CC(=O)c1ccc(NC(=O)C(C)NCc2ccc(C)cc2)cc1` (stereo not drawn), 76% (active).
For `C[C@@H](c1ccccc1)N1C(=O)[C@H]2[C@H]3[C@H](O)C=CC(=O)[C@@H]3CC[C@H]2C1=O`, the inhibition is 17.6% (inactive).
To `O=S(=O)(c1ccc(-c2csc(N3N=C(c4cccs4)CC3c3ccc(F)cc3)n2)cc1)N1CCCCC1` (stereo not drawn) belongs 12% (inactive).
Consider `O=C(NC1CC1)C1CCC(=O)N1Cc1ccccc1Cl` (stereo not drawn), for which the inhibition was -6.74% (inactive).
Consider `Cc1cccc(C(=S)N2CCOCC2)c1`, for which the inhibition is -19.2% (inactive).
On to `COC(=O)c1ccc(C2Nc3c(C(=O)OC)cccc3C3C=CCC32)cc1` (stereo not drawn), for which the inhibition was 4.19% (inactive).
On to `O=C(c1ccc(-n2c(=S)[nH]c3ccccc3c2=O)cc1)N1CCN(C2CCCCC2)CC1`, for which the inhibition is 6.86% (inactive).
To `Cc1cnc(NCc2ccc3c(c2)OCO3)nc1Nc1ccccc1` belongs 69.7% (active); to `CCCCC(C(=O)O)N1C(=O)/C(=C2/C(=O)N(C(C)=O)c3ccccc32)SC1=S` (stereo not drawn), 6.57% (inactive); to `OC1CCCN(Cc2ccc3c(c2)OCO3)C1` (stereo not drawn), 6.89% (inactive).
As to `O=C(N/N=C/c1cc(Br)ccc1O)c1ccc(=O)[nH]n1`, the inhibition was 80.2% (active).
On to `CCC1CCc2c(sc3nc(SCC(=O)Nc4ccc(Br)cc4)n(-c4ccccc4)c(=O)c23)C1` (stereo not drawn), for which the inhibition is 10.8% (inactive).
For `COc1ccc(OCCCC(=O)Nc2ccccc2)cc1`, the inhibition is 14.3% (inactive).
For `Clc1cc(Cl)c(OCCOc2ccccc2)c(/C=N/n2cnnc2)c1`, the inhibition is -17.6% (inactive).
Consider `O=C1c2ccccc2C(=O)c2c1cccc2S(=O)(=O)N1CCCC1`, for which the inhibition was 10.2% (inactive).
To `Cc1cccc(C(=O)Nc2ccc3oc(-c4ccc(Cl)c(Cl)c4)nc3c2)c1` belongs 6.63% (inactive); to `O=C(O)CCCCCNC(=O)/C(=C\c1ccco1)NC(=O)c1ccccc1`, 52.3% (active).
Take `COc1ccc(Nc2cc(N3CCN(c4ncccn4)CC3)c3noc4c3c2C(=O)c2ccccc2-4)cc1`: the inhibition was 0.37% (inactive).
As for `CN1CCN(CCC(=O)N/N=C/c2ccsc2)CC1`, the inhibition was 53.5% (active).
With `Cc1ccc(NC(=O)COC(=O)CCC(=O)Nc2sc3c(c2C(N)=O)CCC3)cc1F` the figure was 84.3% (active); with `COc1cc(N/N=C(\C)c2ccc([N+](=O)[O-])cc2)ncn1`, 9.19% (inactive).
Regarding `Cn1c(=O)n(Cc2cc3c(cc2Cl)OCO3)c2cccnc21`, the inhibition was 13.7% (inactive).

These data come from PubChem BioAssay AID1259374 (The Scripps Research Institute Molecular Screening Center, 2018).
